In PubChem BioAssay AID1159580 (chemical genetic matrix, 2015):
Values joined by “and” are separate entries in the source; they are usually repeats but may differ in a detail not shown here. Identical values can stand only once. Out of some 5,500 compounds screened, about 2,000 (36%) were called active. About 18% were inconclusive and are not listed. No stated cut-off is given here; in the data, active means normalized growth mostly below about 0.91 (no sharp cut-off); inconclusive means no clear call, values can overlap the other calls; inactive means mostly above about 0.92. The list shows a part of the results.

Assay: chemical genetic growth profiling, strain panel (AID 1159580);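 further: tested at 20 µM; growth read once vehicle control cultures reached saturation at 30 °C; 1 = growth at the plate median or of vehicle wells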
Details: growth OD

Measured: normalized growth

COc1cc(OC)c2c(=O)cc(-c3ccccc3)oc2c1
active: S. cerevisiae deletion strains, locus YDL074C, strain BRE1, stronger effect = lower value 0.764 | S. cerevisiae deletion strains, locus YDL134C, strain PPH21, stronger effect = lower value 0.886 | S. cerevisiae deletion strains, locus YDL192W, strain arf1, stronger effect = lower value 0.914 | S. cerevisiae deletion strains, locus YDR162C, strain NBP2, stronger effect = lower value 0.752 | S. cerevisiae deletion strains, locus YDR318W, strain mcm21, stronger effect = lower value 0.868 | S. cerevisiae deletion strains, locus YDR502C, strain sam2, stronger effect = lower value 0.907 | S. cerevisiae deletion strains, locus YER167W, strain BCK2, stronger effect = lower value 0.899 | S. cerevisiae deletion strains, locus YGL086W, strain mad1, stronger effect = lower value 0.924 | S. cerevisiae deletion strains, locus YGL248W, strain PDE1, stronger effect = lower value 0.866 | S. cerevisiae deletion strains, locus YGR078C, strain PAC10, stronger effect = lower value 0.805 | S. cerevisiae deletion strains, locus YGR135W, strain pre9, stronger effect = lower value 0.819 | S. cerevisiae deletion strains, locus YGR229C, strain SMI1, stronger effect = lower value 0.664 | S. cerevisiae deletion strains, locus YHR079C, strain IRE1 (second series), stronger effect = lower value 0.895 | S. cerevisiae deletion strains, locus YKR001C, strain vps1, stronger effect = lower value 0.839 | S. cerevisiae deletion strains, locus YLR039C, strain RIC1, stronger effect = lower value 0.644 | S. cerevisiae deletion strains, locus YLR268W, strain sec22, stronger effect = lower value 0.877 | S. cerevisiae deletion strains, locus YLR342W, strain FKS1 (second series), stronger effect = lower value 0.71 | S. cerevisiae deletion strains, locus YLR418C, strain cdc73, stronger effect = lower value 0.685 | S. cerevisiae deletion strains, locus YML032C, strain rad52, stronger effect = lower value 0.757 | S. cerevisiae deletion strains, locus YMR223W, strain ubp8, stronger effect = lower value 0.875 | S. cerevisiae deletion strains, locus YMR263W, strain SAP30, stronger effect = lower value 0.871 | S. cerevisiae deletion strains, locus YNL233W, strain BNI4, stronger effect = lower value 0.846 | S. cerevisiae deletion strains, locus YNL307C, strain MCK1, stronger effect = lower value 0.533 | S. cerevisiae deletion strains, locus YNR052C, strain pop2, stronger effect = lower value 0.902 | S. cerevisiae deletion strains, locus YOL006C, strain TOP1, stronger effect = lower value 0.472 | S. cerevisiae deletion strains, locus YOR184W, strain ser1, stronger effect = lower value 0.792 | S. cerevisiae deletion strains, locus YPR163C, strain tif3, stronger effect = lower value 0.785 | S. cerevisiae deletion strains, strain wtn01, stronger effect = lower value 0.868
inactive: S. cerevisiae deletion strains, locus YAL013W, strain DEP1, stronger effect = lower value 0.912 | S. cerevisiae deletion strains, locus YBR021W, strain FUR4, stronger effect = lower value 0.978 | S. cerevisiae deletion strains, locus YBR229C, strain ROT2, stronger effect = lower value 0.949 | S. cerevisiae deletion strains, locus YCL029C, strain bik1, stronger effect = lower value 0.957 | S. cerevisiae deletion strains, locus YDL035C, strain GPR1, stronger effect = lower value 0.864 | S. cerevisiae deletion strains, locus YDL101C, strain DUN1, stronger effect = lower value 0.925 | S. cerevisiae deletion strains, locus YDL185W, strain tfp1, stronger effect = lower value 0.951 | S. cerevisiae deletion strains, locus YDR101C, strain arx1, stronger effect = lower value 0.936 | S. cerevisiae deletion strains, locus YDR150W, strain NUM1, stronger effect = lower value 0.949 | S. cerevisiae deletion strains, locus YDR388W, stronger effect = lower value 0.951 | S. cerevisiae deletion strains, locus YEL061C, strain CIN8, stronger effect = lower value 0.941 | S. cerevisiae deletion strains, locus YER110C, stronger effect = lower value 0.914 | S. cerevisiae deletion strains, locus YER155C, strain BEM2, stronger effect = lower value 0.951 | S. cerevisiae deletion strains, locus YGL078C, strain dbp3, stronger effect = lower value 0.961 | S. cerevisiae deletion strains, locus YGR252W, strain gcn5, stronger effect = lower value 0.793 | S. cerevisiae deletion strains, locus YHR079C, strain IRE1, stronger effect = lower value 0.925 | S. cerevisiae deletion strains, locus YHR094C, strain hxt1, stronger effect = lower value 0.96 | S. cerevisiae deletion strains, locus YHR129C, strain ARP1, stronger effect = lower value 0.934 | S. cerevisiae deletion strains, locus YHR200W, strain rpn10, stronger effect = lower value 0.929 | S. cerevisiae deletion strains, locus YIL066C, strain RNR3, stronger effect = lower value 0.912 | S. cerevisiae deletion strains, locus YIL073C, strain SPO22, stronger effect = lower value 0.844 | S. cerevisiae deletion strains, locus YIL125W, strain kgd1, stronger effect = lower value 0.975 | S. cerevisiae deletion strains, locus YIR030C, strain dcg1, stronger effect = lower value 0.95 | S. cerevisiae deletion strains, locus YJL134W, strain LCB3, stronger effect = lower value 0.948 | S. cerevisiae deletion strains, locus YJL168C, strain set2, stronger effect = lower value 0.944 | S. cerevisiae deletion strains, locus YJL187C, strain SWE1 (second series), stronger effect = lower value 0.879 | S. cerevisiae deletion strains, locus YJR043C, strain POL32, stronger effect = lower value 0.894 | S. cerevisiae deletion strains, locus YJR066W, strain TOR1, stronger effect = lower value 0.872 | S. cerevisiae deletion strains, locus YJR075W, strain HOC1, stronger effect = lower value 0.884 | S. cerevisiae deletion strains, locus YKL009W, strain mrt4, stronger effect = lower value 0.906 | S. cerevisiae deletion strains, locus YKL068W, stronger effect = lower value 0.967 | S. cerevisiae deletion strains, locus YKL085W, strain MDH1 (second series), stronger effect = lower value 0.963 | S. cerevisiae deletion strains, locus YKL085W, strain MDH1, stronger effect = lower value 0.963 | S. cerevisiae deletion strains, locus YKL190W, strain CNB1, stronger effect = lower value 0.948 | S. cerevisiae deletion strains, locus YLR058C, strain SHM2, stronger effect = lower value 0.913 | S. cerevisiae deletion strains, locus YLR102C, strain apc9, stronger effect = lower value 0.958 | S. cerevisiae deletion strains, locus YLR113W, strain HOG1, stronger effect = lower value 0.952 | S. cerevisiae deletion strains, locus YLR262C, strain YPT6, stronger effect = lower value 0.652 | S. cerevisiae deletion strains, locus YLR330W, strain CHS5, stronger effect = lower value 0.929 | S. cerevisiae deletion strains, locus YLR371W, strain rom2, stronger effect = lower value 0.959 | S. cerevisiae deletion strains, locus YML016C, strain PPZ1, stronger effect = lower value 0.929 | S. cerevisiae deletion strains, locus YML124C, strain tub3, stronger effect = lower value 0.952 | S. cerevisiae deletion strains, locus YMR078C, strain ctf18, stronger effect = lower value 0.912 | S. cerevisiae deletion strains, locus YMR307W, strain GAS1, stronger effect = lower value 0.625 | S. cerevisiae deletion strains, locus YNL067W, strain RPL9B, stronger effect = lower value 0.889 | S. cerevisiae deletion strains, locus YNL128W, strain TEP1, stronger effect = lower value 0.939 | S. cerevisiae deletion strains, locus YNL153C, strain GIM3, stronger effect = lower value 0.924 | S. cerevisiae deletion strains, locus YNL183C, strain NPR1, stronger effect = lower value 0.88 | S. cerevisiae deletion strains, locus YNL250W, strain rad50, stronger effect = lower value 0.923 | S. cerevisiae deletion strains, locus YNL271C, strain bni1, stronger effect = lower value 0.943 | S. cerevisiae deletion strains, locus YNL298W, strain CLA4, stronger effect = lower value 0.941 | S. cerevisiae deletion strains, locus YNL322C, strain KRE1, stronger effect = lower value 0.946 | S. cerevisiae deletion strains, locus YOL012C, strain htz1 0.858 | S. cerevisiae deletion strains, locus YOL147C, strain pex11, stronger effect = lower value 0.944 | S. cerevisiae deletion strains, locus YOR061W, strain CKA2, stronger effect = lower value 0.941 | S. cerevisiae deletion strains, locus YOR069W, strain VPS5, stronger effect = lower value 0.95 | S. cerevisiae deletion strains, locus YOR136W, strain idh2, stronger effect = lower value 0.965 | S. cerevisiae deletion strains, locus YOR144C, strain elg1, stronger effect = lower value 0.949 | S. cerevisiae deletion strains, locus YOR231W, strain MKK1, stronger effect = lower value 0.925 | S. cerevisiae deletion strains, locus YOR316C, strain cot1, stronger effect = lower value 0.943 | S. cerevisiae deletion strains, locus YPL055C, strain LGE1, stronger effect = lower value 0.83 | S. cerevisiae deletion strains, locus YPL241C, strain CIN2, stronger effect = lower value 0.946 | S. cerevisiae deletion strains, locus YPL256C, strain CLN2, stronger effect = lower value 0.911 | S. cerevisiae deletion strains, locus YPR119W, strain clb2, stronger effect = lower value 0.945 | S. cerevisiae deletion strains, locus YPR141C, strain kar3, stronger effect = lower value 0.967 | S. cerevisiae deletion strains, locus YPR167C, strain met16, stronger effect = lower value 0.951 | S. cerevisiae strains, strain wild type, stronger effect = lower value 0.905
0.718 (active) and 0.911 (inactive): S. cerevisiae deletion strains, locus YHR030C, strain SLT2, stronger effect = lower value
0.51 (active) and 0.918 (inactive): S. cerevisiae deletion strains, locus YJL095W, strain BCK1, stronger effect = lower value
